This is part of a sample that, as a whole, favours compounds with a hit. Of some 83,000 tested, about 20% had one in any assay.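 Step 1: grow cells in 96-well plates. Step 2: add test compound at a single concentration. Step 3: incubate 48 h. Step 4: record percent growth.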 Unmarked numbers belong to inactive results. Activity calls are given as the source filed them. How the source made its calls: active means growth percent below 10; inactive means the rest.
Assays:
Assay in all cases: NCI-60 one-dose screen, 48 h (100 = growth as untreated, 0 = no growth, -100 = all killed)
Conditions in all cases: 10 µM unless noted
NCI-H23 lung = system: NCI-H23 lung
NCI-H226 lung = system: NCI-H226 lung
NCI-H322M lung = system: NCI-H322M lung
HOP-62 NSCLC = system: HOP-62 NSCLC
NCI-H460 lung = system: NCI-H460 lung
HOP-92 NSCLC = system: HOP-92 NSCLC
NCI-H522 lung = system: NCI-H522 lung
A549/ATCC NSCLC = system: A549/ATCC NSCLC
786-0 renal = system: 786-0 renal
COLO 205 colon = system: COLO 205 colon
DU-145 prostate = system: DU-145 prostate
MALME-3M melanoma = system: MALME-3M melanoma
MDA-MB-231 breast = system: MDA-MB-231 breast
RXF 393 renal = system: RXF 393 renal
SF-268 CNS = system: SF-268 CNS
SF-295 CNS = system: SF-295 CNS
SF-539 CNS = system: SF-539 CNS
UACC-257 melanoma = system: UACC-257 melanoma
M14 melanoma = system: M14 melanoma
K-562 leukemia = system: K-562 leukemia

| SMILES | growth (NCI-H23 lung) | growth (NCI-H226 lung) | growth (NCI-H322M lung) | growth (HOP-62 NSCLC) | growth (NCI-H460 lung) | growth (HOP-92 NSCLC) | growth (NCI-H522 lung) | growth (A549/ATCC NSCLC) | growth (786-0 renal) | growth (COLO 205 colon) | growth (DU-145 prostate) | growth (MALME-3M melanoma) | growth (MDA-MB-231 breast) | growth (RXF 393 renal) | growth (SF-268 CNS) | growth (SF-295 CNS) | growth (SF-539 CNS) | growth (UACC-257 melanoma) | growth (M14 melanoma) | growth (K-562 leukemia) |
| --- | --- | --- | --- | --- | --- | --- | --- | --- | --- | --- | --- | --- | --- | --- | --- | --- | --- | --- | --- | --- |
| Cc1nc(Nc2ccc(F)c(Cl)c2)sc1C(=O)O | 15.7% | 26.9% | 54.3% | 27.3% | 18.1% | -23.8% (active) | -9.27% (active) | 12.9% | 19.6% | 5.72% (active) | 28.2% | 30.8% | -19.8% (active) | 15.4% | 29.3% | 15.2% | 24.4% | 4.37% (active) | 19.2% |  |
| COc1ccc(CN2c3ccccc3Oc3ccccc32)cc1O | 33.8% | 93.9% | 56.3% | 42.1% | 13.3% | 32.8% | -33.2% (active) | 37.6% | 43.2% | 91.3% | 36.8% | 45.1% | 56.6% | 50.1% | 57.4% | 14.5% | 16.3% | 39.1% | 18% |  |
| O=C(Cc1ccc(/C=C/C(=O)c2ncc[nH]2)cc1)Nc1ccc(F)cc1 | 24.2% | 61.3% | 33.3% | 20.5% | 1.46% (active) | 69.7% | 22.2% | 25.6% | 23.7% | 20.5% | 15.9% | 96.6% | 22.6% | 19.3% | 27.7% | 33.1% | -21.7% (active) | 92.1% | 54.9% |  |
| CCc1nc(N)nc(N)c1C#CC(C)c1ccc(-c2ccncc2)cc1Cl (stereo not given) | 16.2% | 57.4% | 38.4% | 10.3% | 5.02% (active) | 6.88% (active) | -9.46% (active) | 9.61% (active) | 18.3% | 12.3% | 21.1% | 39.6% | 43.3% | 32.9% | 16.6% | 10.1% | 4.42% (active) | 31.9% | 1.01% (active) |  |
| Clc1ccc2c(NCCNc3nc(N4CCOCC4)nc4ccccc34)ccnc2c1 | 44% | -22.5% (active) | 15.9% | -37.1% (active) | -29.3% (active) | -41.6% (active) | -70.6% (active) | 5.31% (active) | -39.9% (active) | -67.5% (active) | 29.9% | -50.9% (active) | -56% (active) | -39.4% (active) | 11.5% | -83% (active) | -80.2% (active) | 90.5% | -65.5% (active) |  |
| CN1C(=O)C2(SCC(C(=O)NCc3ccccc3)N2C(=O)C2CCCCC2)c2ccccc21 (stereo not given) | 91% | 84.3% | 77.1% | 98.2% | 96% | 86.3% | 75.4% | 93.6% | 101% | 95.3% | 98% | 94.1% | 117% | 119% | 83.3% | 100% | 123% | 106% | 87.3% |  |
| Cc1cc2c3ccccc3ccc2[n+]2ccccc12 | 46.4% | 43.4% | 47.2% | 9.19% (active) | 63.1% | 71.5% | -10.1% (active) | -16.9% (active) | 24% | 54.1% | 86.9% | -5.59% (active) | 81.6% |  | -24.6% (active) | 22.6% | 42.5% |  | 68.2% |  |
| CCN1CCN(c2nc(NCCCNc3ccnc4cc(Cl)ccc34)c3ccccc3n2)CC1 | 64.3% | 60.4% | 45.4% | 32.4% | 16.3% | 64.9% | -21.5% (active) | 18.8% | 30.7% | -22.9% (active) | 39.5% | -73.5% (active) | -10.8% (active) | 5.38% (active) | 55.1% | 22.7% | -74.4% (active) | -82.8% (active) | -87% (active) |  |
| O=C(CCCCC(=O)N/N=C\c1ccccc1O)N/N=C\c1ccccc1O | 58.4% | 52.9% | 27.5% | 39.1% | 12.2% | 64.4% | 46.4% | 48.9% | 19.6% | 35.4% | 45.1% | 32.6% | 50% | 43.4% | 40% | 37.9% | 19% | 26% | 20.9% |  |
| CN1CCN=C1c1ccc(NC(=O)c2ccc(C(=O)Nc3ccc(C4=NCCN4C)cc3)cc2)cc1 | 90.2% | 98.6% | 92.2% | 97.8% | 91% | 82.5% | 87% | 101% | 101% | 99.6% | 119% | 80.6% | 103% |  | 111% | 92.9% | 94.1% |  | 95.9% |  |
| O=C1Nc2c(ccc(Cl)c2Cl)/C1=C\c1ccc(C(F)(F)F)cc1 | 68.8% | 59.1% | 75.5% | 87.3% | 89.7% | 57.8% |  | 84.1% | 90.7% | 100% | 97.3% | 96.5% | 81.9% | 77.4% | 91.6% | 77.2% | 88.1% | 97.5% |  | 32.8% |
| COc1ccc(CN2c3ccccc3Sc3ccccc32)c(C(F)(F)F)c1 | 43.9% | 57.7% | 49.1% | 41% | 9.92% (active) | 39.4% | -46.3% (active) | 33.2% | 41.9% | -29.1% (active) | 21% | 92.7% | 40.6% | -9.74% (active) | 56.4% | 2.22% (active) | -12.4% (active) | 53.9% | 7.59% (active) |  |
| CCCCn1cnc2c(Sc3c([N+](=O)[O-])ncn3C)nc(N)nc21 | 110% | 96% | 105% | 94.7% | 106% | 76.2% | 97.3% | 88.2% | 104% | 100% | 99.6% | 93.9% | 97.9% | 102% | 102% |  | 105% | 84.1% | 102% |  |
| CCOc1ccc(-n2nc(C(=O)Nc3ccccc3)nc2-c2cc(OC)c(OC)c(OC)c2)cc1 | 66.6% | 80% | 67.6% | 55.7% | 27.9% | 46% | 22.8% | 41.4% | 69.4% | 22.1% | 89.6% | 54.5% | 43.9% | 69.2% | 76.5% | 34% | 62% | 66.4% | 38% |  |
| CCCCC(=O)OCC1OC(n2cnc3c(=S)nc[nH]c32)C(OC(=O)CCCC)C1OC(=O)CCCC (stereo not given) | 27.5% | 31.4% | 36.4% | 25.4% | 30.3% | 20.2% | 34.5% | 39.8% | 20.5% | 38.8% | 32% | 49.5% | 35.6% |  | 39% | 30.3% | 20.2% |  |  |  |
| Clc1ccc2nc3nc4ccc[nH]c4cc3c2c1 | 73.7% | 83.8% | 65.1% | 89.7% | 54.4% | 105% | 81.1% | 79.2% | 105% | 98.9% | 100% | 87.2% | 99.6% | 116% | 97.9% | 101% | 83.7% | 85.8% | 106% |  |
